Compound activity: PubChem BioAssay, University of Kansas High Throughput Screening Laboratory
mHTT CaM bind: disrupts binding of mutant huntingtin to calmodulin; P42858; AlphaScreen His-mHTT/GST-CaM binding, luminescence; inhibition, % at 15 µM; actives 3.6% (n = 190,000); AID 1671202;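 note: 0% = both proteins with DMSO and 100% = one protein alone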
Pf apPOL block: Pf-apPOL DNA polymerase inhibition. Recombinant Pf-apPOL, molecular beacon fluorescence, 1.5 h. inhibition, % at 10 µM. actives 0.25% (n = 210,000)
* = called active by the depositor; ! = not confirmed by another sample. Most compounds without a hit are left out; they make up all but 3.6% or so of the library. Cut-off read from the data, not from the text of the source: active = inhibition above about 50%; inactive = the rest.

Results for O=c1/c(=C/c2ccccc2O)sc2n1CN(c1ccccc1)CN=2 ?
mHTT CaM bind: 28; Pf apPOL block: 8

Results for O=S(=O)(NCC(O)c1ccc(C(F)(F)F)cc1)c1ccc2c(c1)CCCC2 (stereo not drawn) ?
mHTT CaM bind: 100*; Pf apPOL block: -2

Results for Cc1cccc(C2=N[C@@H](Cc3ccccc3)CO2)c1 ?
mHTT CaM bind: 81*; Pf apPOL block: -11

What do the screens show for `O=C(O)c1ccc2c(c1)C1C=CCC1C(c1ccc(Cl)cc1Cl)N2` (stereo not drawn)?
mHTT CaM bind: 67*; Pf apPOL block: -4

What do the screens show for `O=C1CCC(=O)N1CNc1ccc(-c2ccc(NCN3C(=O)CCC3=O)cc2)cc1`?
mHTT CaM bind: 2; Pf apPOL block: -3

What do the screens show for `NCCSc1nc2ccccc2s1`?
mHTT CaM bind: 10; Pf apPOL block: 7

What do the screens show for `O=C(NCCN1CCCCCC1)c1ccc2c(c1)NC(=O)C1CCCCN21` (stereo not drawn)?
mHTT CaM bind: 11; Pf apPOL block: 1

Results for COc1ccccc1CNC(=O)CCC1CCN(c2cc(NC3CC3)ncn2)CC1 ?
mHTT CaM bind: 11; Pf apPOL block: -4

How did COc1ccc(CCNC(=O)CC2CCN(C(=O)C3CCCCC3)CC2)c(OC)c1 do in these assays?
mHTT CaM bind: 30; Pf apPOL block: -9

Results for Cc1ccc(COCc2nn(C)c3c2CN(C(=O)COc2ccccc2)CC3)cc1 ?
mHTT CaM bind: 19; Pf apPOL block: -6

How did OC(COc1ccc(C23CC4CC(CC(C4)C2)C3)cc1)C[N+]1(Cc2ccccc2)CCOCC1 (stereo not drawn) do in these assays?
mHTT CaM bind: 100*; Pf apPOL block: -61

What do the screens show for `Cc1cccc(NS(=O)(=O)c2ccc(C)c([N+](=O)[O-])c2)n1`?
mHTT CaM bind: -6; Pf apPOL block: 3

Results for COc1ccccc1N1CCN(C(=O)C2CC(=O)N(c3ccc4oc(C)nc4c3)C2)CC1 (stereo not drawn) ?
mHTT CaM bind: -3; Pf apPOL block: -2

How did Cc1ccc(NC(=O)NCc2ccnc(N3CCSCC3)c2)c(Cl)c1 do in these assays?
mHTT CaM bind: -1; Pf apPOL block: 0

How did O=C(NCCc1cscn1)C1CCN(C(=O)c2ccccc2Br)CC1 do in these assays?
mHTT CaM bind: -8; Pf apPOL block: -2

What do the screens show for `N#CC1=C(N)OC2=C(C(=O)CC(c3ccccc3)C2)C1C1CCCCC1` (stereo not drawn)?
mHTT CaM bind: 60*!; Pf apPOL block: 51*!

How did CCN1CCN(C(=O)C2CC(=O)N(c3ccc(C)c(Cl)c3)C2)CC1 (stereo not drawn) do in these assays?
mHTT CaM bind: 1; Pf apPOL block: 2

Results for COc1ccc(C2CC(c3ccc(-c4ccccc4)cc3)Nc3nnnn32)cc1 (stereo not drawn) ?
mHTT CaM bind: 64*; Pf apPOL block: -7

How did COc1ccc(C2CC(c3ccccc3O)=NC3(CCN(C(C)C)CC3)N2)cc1OC (stereo not drawn) do in these assays?
mHTT CaM bind: 38; Pf apPOL block: -7

What do the screens show for `CCOc1ccc(OCC)c(NS(=O)(=O)c2ccc3c(c2)CC(C)N3C(C)=O)c1` (stereo not drawn)?
mHTT CaM bind: 15; Pf apPOL block: -4

How did NC(Cc1ccc(F)cc1Cl)=NO do in these assays?
Pf apPOL block: -3

What do the screens show for `CC1=NOC(=O)/C1=C/c1ccc(-c2ccccc2)o1`?
mHTT CaM bind: 27; Pf apPOL block: 3

How did O=S(=O)(c1ccc2[nH]c3c(c2c1)CCCCC3)N1CCCCC1 do in these assays?
mHTT CaM bind: 76*; Pf apPOL block: -2

What do the screens show for `O=C(CSc1nc2ccccc2c(=O)n1Cc1ccc2c(c1)OCO2)NCCC1=CCCCC1`?
mHTT CaM bind: -5; Pf apPOL block: -2

How did CC[C@H]1C(c2cccc(C)c2)=NN(c2ccccc2)[C@@H]1CO do in these assays?
mHTT CaM bind: -9; Pf apPOL block: -8

How did COCCNC(=O)C1(C)CCC(=O)N1Cc1ccc(F)cc1 (stereo not drawn) do in these assays?
mHTT CaM bind: 5; Pf apPOL block: 3

What do the screens show for `COC(=O)C1CN(CCc2ccccc2)CCS(=O)(=O)N1Cc1ccc(OC)cc1` (stereo not drawn)?
mHTT CaM bind: 7; Pf apPOL block: -2

What do the screens show for `COc1ccc(-c2c(C)oc3cc(O)ccc3c2=O)cc1OC`?
mHTT CaM bind: 3; Pf apPOL block: -5

What do the screens show for `CC1CCC(C)N(C(=O)c2cc3n(n2)C(C(F)(F)F)CC(c2ccccc2)N3)C1` (stereo not drawn)?
mHTT CaM bind: 30; Pf apPOL block: -1

Results for COc1cc(OC)c(OC)cc1C=C1Oc2c(ccc3c2CN(Cc2ccccn2)CO3)C1=O ?
mHTT CaM bind: 97*; Pf apPOL block: -52

Results for CCOC(=O)COc1cc(OCC(=O)OCC)c2c3c(c(=O)oc2c1)CCC3 ?
mHTT CaM bind: -1; Pf apPOL block: 5

How did O=C(NC1CCCCC1)c1cc2ccncc2[nH]1 do in these assays?
mHTT CaM bind: -2; Pf apPOL block: -7

Results for COCCN(CC1(C)CCOCC1)C(=O)NC1CCCCC1 ?
mHTT CaM bind: -4; Pf apPOL block: 0

What do the screens show for `O=C1/C(=C/c2cc([N+](=O)[O-])c(Cl)cc2Cl)Sc2ccccc21`?
mHTT CaM bind: 19; Pf apPOL block: 4

What do the screens show for `Cc1noc(-c2cccn3c(=O)n(Cc4c(C)noc4C)nc23)n1`?
mHTT CaM bind: -10; Pf apPOL block: -4

What do the screens show for `O=C(NCCOc1cccc2cccnc12)c1ccc(Cl)cc1Cl`?
mHTT CaM bind: 1; Pf apPOL block: -2

What do the screens show for `Cc1ccccc1NC(=O)CSc1nccn1-c1cccc(C(=O)Nc2ccccc2)c1`?
mHTT CaM bind: 60*; Pf apPOL block: -7

How did O=[N+]([O-])c1ncn(-c2nc(-c3cccs3)cc(C(F)(F)F)n2)n1 do in these assays?
mHTT CaM bind: 6; Pf apPOL block: -5

What do the screens show for `CCOc1ncccc1C(=O)Nc1ccc(Cl)cc1`?
mHTT CaM bind: -12; Pf apPOL block: -4

Results for CN(C)C(=O)c1cccc2c1NC(c1ccc(Cl)cc1Cl)C1CC=CC21 (stereo not drawn) ?
mHTT CaM bind: 4; Pf apPOL block: -4

How did CCc1cc2c(=O)c(-c3ccc4c(c3)OCCO4)c(C)oc2cc1OCC(=O)OC do in these assays?
mHTT CaM bind: 6; Pf apPOL block: 55*

How did Fc1ccc([C@@H]2Nc3c(F)cccc3[C@@H]3C=CC[C@@H]32)cc1 do in these assays?
mHTT CaM bind: -11

How did Cc1ccc(O)c(N=C2C(=O)Nc3ccccc32)c1 do in these assays?
mHTT CaM bind: 56*; Pf apPOL block: 1

Results for O=C1NC(c2ccc(Br)cc2)=C(c2ccccc2)C1=O ?
mHTT CaM bind: 53*; Pf apPOL block: -3

What do the screens show for `Cc1ccc2[nH]cc(CCN3CC(C(=O)Nc4ccc(F)c(Cl)c4)CC3=O)c2c1` (stereo not drawn)?
mHTT CaM bind: 54*; Pf apPOL block: 1

How did COc1cccc(C2=NC(C(C)C)NC(c3cc(Cl)ccc3O)C2)c1 (stereo not drawn) do in these assays?
mHTT CaM bind: 52*; Pf apPOL block: -6

How did CCCn1c(C(=O)NCc2ccccn2)cc2sc(Br)cc21 do in these assays?
mHTT CaM bind: 72*; Pf apPOL block: -8

How did CCCn1cnnc1C1CCN(C(=O)Cc2c[nH]c3ccccc23)CC1 do in these assays?
mHTT CaM bind: 13; Pf apPOL block: 2

How did O=C(Nc1ccc(N2CCOCC2)c(Cl)c1)c1ccc(Cl)c([N+](=O)[O-])c1 do in these assays?
mHTT CaM bind: 24; Pf apPOL block: -2
